Reference: PubChem BioAssay AID1347383 (Zoeller Lab, School of Medicine, Boston University, 2020)
The source made the active and inactive calls.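 The calls were made as follows: active = cell survival after UV exposure 2 SD above solvent-only control wells at 10 µM, confirmed on one or two repeats; inactive = the rest.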

Experiment: cell survival after pyrene fatty acid photosensitization – ZR-82 cells, Analyticon library, screen 2, phospholipid biosynthesis inhibitor project, primary screen (AID 1347383);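 also: survival reflects blocked phospholipid synthesis cutting uptake of the phototoxic fatty acid; compound and fatty acid exposure 3 h then viability read next day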
Conditions: ZR-82 CHO cells, pyrene-fatty acid UV killing, CellTiter Blue; at 10 µM; peroxisome-deficient CHO-K1 variant; with DGAT-1, DGAT-2 and ACAT inhibitors

Row | Compound | outcome
1 | O=C(/C=C/c1ccc(O)cc1)c1c(O)cc(O)cc1O | inactive
2 | CC(=O)O[C@H]1C[C@@]2(C)[C@@H](CC[C@H]3[C@@]4(C)C=CC(=O)[C@@H](C)[C@@H]4[C@H](OC(C)=O)C(=O)[C@@]32C)/C1=C(\CCC=C(C)C)C(=O)O | inactive
3 | CC1(C)CCC[C@@]2(C)C1C[C@H]1O[C@@]1(C)[C@]21CC[C@](C)(CC(=O)O)O1 (some centres undefined) | inactive
4 | COc1ccc(C)c2c(O)c(CC=C(C)C)c(=O)oc12 | inactive
5 | CC(C)=CCC/C(C)=C/Cc1c(O)c(CC=C(C)C)c2oc3ccc(O)cc3c(=O)c2c1O | inactive
6 | CCC(C)C1NC(=O)C(C)NC1=O (centres undefined) | inactive
7 | CC1CCC2(C)C(CC(O)C(O)C23CO3)C1(C)CCC1=CC(O)OC1=O (centres undefined) | inactive
8 | COc1cc(CC(C)C(C)Cc2ccc(O)c(OC)c2)ccc1O (centres undefined) | inactive
9 | C=C(C)[C@H]1CC[C@]2(C(=O)O)CC[C@]3(C)C(CCC4[C@@]5(C)CCC(=O)C(C)(C)C5CC[C@]43C)C12 (some centres undefined) | inactive
10 | CC/C=C/C=C/C1(C)OC(=O)C(C(C)=O)=C1O (centres undefined) | inactive
11 | CC(=O)C(C)C(O)C(C)c1ccc(CO)cc1/C=C/CO (centres undefined) | inactive
12 | O=C(CCc1ccc(O)c(O)c1)CCC(O)Cc1ccc(O)c(O)c1 (centres undefined) | inactive
13 | COC(=O)C1=CO[C@@H](C)[C@H]2CN3CCc4c([nH]c5ccccc45)[C@@H]3C[C@H]12 | active
14 | CCC(O)/C=C1\OC(=O)C2=C1CCC=C2 (centres undefined) | inactive
15 | COC(=O)CC(O)C1OC(c2ccccc2)C(O)C1O (centres undefined) | inactive
16 | COC(=O)C12OC1CCC1C3(C)CC(C4=CC(=O)OC4O)OC(=O)C3CCC12C (centres undefined) | inactive
17 | CC(=O)Nc1ccccc1C(=O)O | inactive
18 | COc1ccc(C(O)C(C)O)cc1 (centres undefined) | inactive
19 | COc1ccc(CCc2cc(OC)cc(=O)o2)cc1 | inactive
20 | C=C[C@@]1(C)CC[C@@H]([C@H](C)C(=O)CC=C(C)C)O1 | inactive

Row | Compound | outcome
21 | O=C1c2c(O)cc(O)cc2O[C@@H](c2ccc(O)cc2)[C@@H]1O | inactive
22 | C=C1CC[C@@H](C)[C@](C)(CCc2ccoc2)C/C=C\C=C/1C(=O)O | inactive
23 | O=C1c2cccc(O)c2C(=O)c2c(O)cccc21 | inactive
24 | O=C1CC(c2ccc(O)c(O)c2)Oc2cc(O)cc(O)c21 (centres undefined) | inactive
25 | C/C(=C\C(=O)C[C@]12C(=O)O[C@]3(C)CC[C@H]1C[C@H]23)C(N)=O | inactive
26 | O=c1c(O)c(-c2cc(O)c(O)c(O)c2)oc2cc(O)cc(O)c12 | inactive
27 | CC1OC(n2cnc3c(N)ncnc32)C(O)C1O (centres undefined) | inactive
28 | Cc1cc(O)cc2c(=O)oc(CC(C)O)cc12 (centres undefined) | inactive
29 | CC(Cc1ccc(O)c(O)c1)C(C)Cc1ccc(O)c(O)c1 (centres undefined) | inactive
30 | CC1CCCC[C@H]2C(=O)C=C[C@H](O)[C@@H]2CC(=O)O1 (some centres undefined) | inactive
31 | COC1=CC(=O)CC(C)C12Oc1cc(OC)cc(OC)c1C2=O (centres undefined) | inactive
32 | C=C1C(=O)O[C@@H]2C[C@H](C)[C@@]3(O)C=C(C(C)=O)C4(CC3C[C@H]12)C(=O)O[C@H]1C[C@@H](C)C(CCC(C)=O)=CC[C@H]14 (some centres undefined) | inactive
33 | C=CC(C)(C)c1cc2cc(CC3OC3(C)C)c(OC)cc2oc1=O (centres undefined) | inactive
34 | C=CCC1=CC(OC)(C(C)Cc2ccc3c(c2)OCO3)C(OC)=CC1=O (centres undefined) | inactive
35 | CC(C)CNC(=O)/C=C/C=C/Cc1cccs1 | inactive
36 | C=C[C@H]1CN2CC[C@H]1C[C@@H]2C(O)c1ccnc2ccc(OC)cc12 (some centres undefined) | inactive
37 | COc1ccc(Cc2nccc3cc(OC)c(OC)cc23)cc1OC | inactive
38 | O=C(O)c1ccc(OC2OC(CO)C(O)C(O)C2O)cc1 (centres undefined) | inactive
39 | COC(=O)C(CO)NC(=O)c1cccc(O)c1O (centres undefined) | inactive
